Vaccinia pol inh = vaccinia E9 polymerase processive synthesis inhibitors, primary screen, biochemical, absorbance | Vaccinia virus DNA polymerase (E9) processive complex | in vitro processive DNA synthesis, absorbance read-out; stronger effect = lower value | normalized absorbance, % (test concentration not listed) | 46,000 tested, 0.94% active; in the data active means normalized absorbance mostly below about 85%, no sharp cut-off; inactive means mostly above about 86%
A number is an active result. The entries come from a sample that favours hits as a whole.

Results for CC(=O)Nc1ccc(N=Cc2ccc(OC(=O)c3cccnc3)cc2)cc1 ?
Vaccinia pol inh: inactive

How did COc1ccc2[nH]c3nc(=S)[nH]nc3c2c1 do in these assays?
Vaccinia pol inh: inactive

What do the screens show for `CCN(CC)c1ncnc2c1[nH]c1ccc(C)cc12`?
Vaccinia pol inh: inactive

Results for Cc1ccc(C(=O)N/C(=C\c2ccco2)C(=O)NCc2ccco2)cc1 ?
Vaccinia pol inh: inactive

Results for CN1CC=C2C(C(=O)O)=C(N)C(C#N)(C#N)[C@@H](c3ccncc3)[C@@H]2C1 ?
Vaccinia pol inh: inactive

Results for O=C(CN1CCN(Cc2ccc(F)cc2Cl)C1=O)NCc1ccc(Cl)cc1 ?
Vaccinia pol inh: inactive

How did CC(=O)Nc1ccc(N=Cc2ccc(C)cc2)cc1 do in these assays?
Vaccinia pol inh: inactive

What do the screens show for `O=C(c1ccc(C(=O)N2CCCC2)cc1)N1CCCC1`?
Vaccinia pol inh: inactive

What do the screens show for `CCNc1cc(N)[n+](CC)c2n[nH]c(/N=C/c3cc(Cl)cc(Cl)c3O)c12`?
Vaccinia pol inh: 69

How did O=c1cc(-c2ccccc2)oc2cc(O)cc(O)c12 do in these assays?
Vaccinia pol inh: inactive

How did O=C(NN1C(=O)CSC1=S)c1ccccc1 do in these assays?
Vaccinia pol inh: inactive

How did O=C(O)c1cc(-c2ccco2)nc2ccc(Br)cc12 do in these assays?
Vaccinia pol inh: inactive

What do the screens show for `CCCC(=O)Nc1nnc(SCC(=O)Nc2ccccc2C(F)(F)F)s1`?
Vaccinia pol inh: inactive

How did O=C1C(=Nc2cccc(C(F)(F)F)c2)c2ccccc2N1CN1CCc2ccccc2C1 do in these assays?
Vaccinia pol inh: inactive

How did O=C(CNC(=S)N(Cc1ccccc1)Cc1cccs1)NC1CCCCC1 do in these assays?
Vaccinia pol inh: 77

How did O=S(=O)(NCCNC/C=C/c1ccc(Br)cc1)c1cccc2cnccc12 do in these assays?
Vaccinia pol inh: 89

How did CSc1nc2ccc3nc(NC(=O)c4ccccc4C)sc3c2s1 do in these assays?
Vaccinia pol inh: inactive

What do the screens show for `Cn1c(=O)oc2cc(S(=O)(=O)NCCCN3CCN(c4cccc(Cl)c4)CC3)ccc21`?
Vaccinia pol inh: inactive

How did O=C(/C=C/c1ccc(-c2cccs2)s1)N1CCSCC1 do in these assays?
Vaccinia pol inh: inactive

What do the screens show for `Cc1ccccc1COc1ccc2oc(-c3ccccc3)c(C(=O)O)c2c1`?
Vaccinia pol inh: 87

Results for CNC(=O)COc1ccc(NC(=O)CCn2nc(-c3ccc(Cl)cc3)c3ccccc3c2=O)cc1 ?
Vaccinia pol inh: inactive

Results for CC(C)c1nc2ccccc2n1CCCOc1ccccc1 ?
Vaccinia pol inh: inactive

Results for CCc1cc2c(SCC(=O)c3ccc(Br)cc3)ncnc2s1 ?
Vaccinia pol inh: inactive

What do the screens show for `O=C1c2c(O)ccc(O)c2C(=O)c2c(NCCNCCO)ccc(NCCNCCO)c21`?
Vaccinia pol inh: 7.8

What do the screens show for `O=C1NC(=O)C(Cc2ccccc2)S1` (stereo not drawn)?
Vaccinia pol inh: 79

How did O=C(O)CNC(=S)N(Cc1ccccc1)Cc1cccs1 do in these assays?
Vaccinia pol inh: inactive

What do the screens show for `CCOc1cccc(C2C(C(=O)OC)=CN(CC)C=C2C(=O)OC)c1`?
Vaccinia pol inh: inactive

What do the screens show for `CC[n+]1ccc(C)c2ccccc21`?
Vaccinia pol inh: inactive

How did CCN(CC)CCNc1ccc(CO)c2sc3ccccc3c(=O)c12 do in these assays?
Vaccinia pol inh: 60

How did CC1=CC(C)C2COC(c3ccc(OC(=O)NC4CCCCC4)cc3)C1C2C (stereo not drawn) do in these assays?
Vaccinia pol inh: inactive

Results for O=C(c1ccco1)N1CCN(c2nc3ccccc3s2)CC1 ?
Vaccinia pol inh: inactive

How did O=C(COc1ccccc1)Nc1sc2c(c1C(=O)NCC1CCCO1)CCCC2 (stereo not drawn) do in these assays?
Vaccinia pol inh: inactive

Results for O=C(Nc1ccc(Cl)c(Cl)c1)N1CCC(O)CC1 ?
Vaccinia pol inh: inactive

Results for CC(C)c1ccc(C(=O)OCC(=O)NCc2ccco2)cc1 ?
Vaccinia pol inh: inactive

Results for CCN(CC)CCCC(C)Nc1c2ccc(Cl)cc2nc2ccc(OC)cc12 (stereo not drawn) ?
Vaccinia pol inh: 15

Results for O=C1CSC(=S)N1/N=C/c1cc(Br)cc(Br)c1O ?
Vaccinia pol inh: 81

How did FC(F)(F)c1cccc(OCc2nnc3n2CCCCC3)c1 do in these assays?
Vaccinia pol inh: inactive

What do the screens show for `Cc1ccc2nc(NC(=O)C3CCCN(S(=O)(=O)c4ccc5c(c4)oc(=O)n5C)C3)sc2c1` (stereo not drawn)?
Vaccinia pol inh: inactive

What do the screens show for `COCCn1c(=NC(=O)CSCC(=O)N2CCCc3ccccc32)sc2cc(OC)ccc21`?
Vaccinia pol inh: inactive

What do the screens show for `NC(=O)c1ccc(NC(=O)CSc2nc3ccccc3[nH]2)cc1`?
Vaccinia pol inh: inactive

Results for COC(=O)c1c(NC(=O)c2ccc(OC)cc2)sc2c1CCN(C)C2 ?
Vaccinia pol inh: inactive

What do the screens show for `O=C(O)c1ccccc1Nc1ccccc1`?
Vaccinia pol inh: inactive

What do the screens show for `CN(C)c1ccc(/C=C(\C#N)S(C)(=O)=O)c(F)c1C#N`?
Vaccinia pol inh: inactive

Results for CC1=C(/C=C/C(C)=C/C=C/C(C)=C/C(=O)Nc2ccc(O)cc2)C(C)(C)CCC1 ?
Vaccinia pol inh: inactive

How did CC(=O)N1CCN(C(=O)/C(=C/c2ccc(F)cc2)c2ccsc2)CC1 do in these assays?
Vaccinia pol inh: inactive

What do the screens show for `CCOC(=O)c1c(C)oc2c1c(/C=N/c1cccc(C)n1)c(O)c1ccccc12`?
Vaccinia pol inh: inactive

How did O=C(NCCCN1CCCC1)c1csc2c1CCCCC2 do in these assays?
Vaccinia pol inh: inactive

How did CC(=O)Nc1cccc(-c2nc3ccccc3[nH]2)c1 do in these assays?
Vaccinia pol inh: inactive

What do the screens show for `Cc1cccc(NC(=O)Cn2c(C(F)(F)F)nc3ccccc32)c1`?
Vaccinia pol inh: inactive

How did C=CCN(CC=C)c1nn[nH]n1 do in these assays?
Vaccinia pol inh: 60

Results for FC(F)(F)c1cnc(-n2cc(C3OCCO3)c3ccccc32)c(Cl)c1 ?
Vaccinia pol inh: inactive

What do the screens show for `COc1ccc(Nc2cc(C(=O)N3CCc4ccccc4C3)c3ccccc3n2)c(OC)c1`?
Vaccinia pol inh: inactive

How did O=C(Cc1c[nH]c2ccccc12)NCc1ccccc1 do in these assays?
Vaccinia pol inh: inactive

Results for CNC(=O)COc1ccc(-c2nn(C)c(=O)c3ccccc23)cc1 ?
Vaccinia pol inh: 76

Results for COC(=O)CSc1nnc(-c2c[nH]c3ccccc23)n1-c1ccc(F)cc1 ?
Vaccinia pol inh: inactive

Results for Cc1cc(-c2nn(C)c(=O)c3ccccc23)cc(C)c1OCC(=O)NN ?
Vaccinia pol inh: inactive

How did Clc1cccc(OCCN2CCN(c3ccccc3)CC2)c1 do in these assays?
Vaccinia pol inh: inactive

How did Cc1cc(N)c2ccccc2[n+]1CCCCCCCCCC[n+]1c(C)cc(N)c2ccccc21 do in these assays?
Vaccinia pol inh: 35

How did CCC(=O)c1cc(F)ccc1O do in these assays?
Vaccinia pol inh: inactive

Results for N#Cc1c(C(F)(F)F)cc(-c2ccccc2)nc1SCC1COc2ccccc2O1 (stereo not drawn) ?
Vaccinia pol inh: inactive

What do the screens show for `CS(=O)(=O)N1CCN=C1SCc1ccc(C(F)(F)F)cc1`?
Vaccinia pol inh: inactive

Results for O=C(Nc1cccc(C(F)(F)F)c1)C(F)(F)F ?
Vaccinia pol inh: inactive

Results for CN(C)C(=O)Cc1c[nH]c2ccccc12 ?
Vaccinia pol inh: inactive

Results for CCN1CCN(c2ccc(Nc3ccnc4cc5ccccc5cc34)cc2)CC1 ?
Vaccinia pol inh: 14

How did CCCCc1n[nH]c2c1/C(=N\O)CC(c1ccccc1)C2 (stereo not drawn) do in these assays?
Vaccinia pol inh: inactive

Results for CCN1Cc2cccc(C(=O)O)c2C1=O ?
Vaccinia pol inh: inactive

What do the screens show for `COc1ccc(C2CNC(=O)C2)cc1` (stereo not drawn)?
Vaccinia pol inh: inactive

Source: PubChem
